ERa coact pot = enhancers of ERα–SRC-1 coactivator binding, primary screen, biochemical, TR-FRET, ERα LBD, low estradiol; TR-FRET ERalpha-LBD/SRC-Cy5 coactivator binding, 2 h; 100 = basal binding, no effect; coactivator binding (% of control), % at 25.6 µM; 86,000 compounds, 1.3% hits; in the data active = activity above about 200%;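 note: binding measured in presence of low estradiol as agonist stimulus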
Target sequence (P03372 whole entry, looked up, the tested form may be a part): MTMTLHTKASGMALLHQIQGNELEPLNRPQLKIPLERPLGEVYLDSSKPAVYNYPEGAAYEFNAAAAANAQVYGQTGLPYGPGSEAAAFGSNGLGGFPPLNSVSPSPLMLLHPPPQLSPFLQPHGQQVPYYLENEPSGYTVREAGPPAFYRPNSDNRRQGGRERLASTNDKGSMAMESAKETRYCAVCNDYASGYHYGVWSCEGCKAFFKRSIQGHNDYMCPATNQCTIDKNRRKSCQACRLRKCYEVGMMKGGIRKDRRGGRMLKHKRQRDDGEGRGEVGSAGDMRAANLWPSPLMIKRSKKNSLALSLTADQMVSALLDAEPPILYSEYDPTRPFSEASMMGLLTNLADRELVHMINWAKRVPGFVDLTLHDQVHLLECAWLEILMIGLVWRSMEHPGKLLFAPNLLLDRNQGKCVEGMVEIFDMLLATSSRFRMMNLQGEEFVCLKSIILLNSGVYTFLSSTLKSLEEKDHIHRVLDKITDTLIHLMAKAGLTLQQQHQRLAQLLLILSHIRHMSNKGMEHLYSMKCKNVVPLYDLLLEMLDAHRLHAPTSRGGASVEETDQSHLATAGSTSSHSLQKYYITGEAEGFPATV
ERa SRC1 inh = ERα–SRC-1 coactivator interaction inhibitors, primary screen, biochemical, TR-FRET, ERα LBD, estradiol-bound | 86,000 compounds, 1.7% hits | inhibition, % at 25.6 µM | Estrogen receptor (Homo sapiens), P03372 | TR-FRET ER-alpha LBD / SRC-1 peptide; in the data active = inhibition above about 50%
ERb SRC1 inh = inhibitors of ERβ-SRC1 coactivator interaction, primary screen, biochemical, TR-FRET, ERβ LBD, SRC-1 peptide; Estrogen receptor beta (Homo sapiens), Q92731; TR-FRET ER-beta LBD / SRC1-Cy5 peptide binding; receptor agonist-loaded with 1 µM estradiol; inhibition, % at 25.6 µM; 86,000 compounds, 1.3% hits;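 active = compounds whose percent inhibition of the receptor-coactivator binding signal exceeds about 50% in the single-dose screen, limit read from the data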
Smad3 FoxH1 inh = Smad3/FoxH1 peptide binding inhibitors, primary screen, biochemical, TR-FRET. inhibition, % at 25 µM. Mothers against decapentaplegic homolog 3 (Homo sapiens), P84022. AID 630, 2007. TR-FRET Smad3/Dy647-FoxH1 peptide binding, europium anti-His. 88,000 compounds, 0.29% hits;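 active = compounds that reduce the energy-transfer binding signal between the protein and its labelled peptide by more than half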
A number is an active result; [ ] = dose if it differs, or a comment. Hits are enriched below; roughly 3.7% of the tested compounds scored in any of these assays.

Cc1nn(Cc2n[nH]c(=S)n2Cc2ccccc2)c(C)c1Cl was read as ERa coact pot inactive, ERa SRC1 inh inactive, ERb SRC1 inh inactive and Smad3 FoxH1 inh inactive.
For Nc1nc(-c2cccnc2)cc(-c2cc(-c3cccnc3)nc(N)n2)n1 the results were Smad3 FoxH1 inh inactive.
Screening COc1cccc(N(C(C)=O)c2nc(C)cc(C)c2C#N)c1 returned ERa coact pot inactive, ERa SRC1 inh inactive, ERb SRC1 inh 93.9[fluorescence artefact?] and Smad3 FoxH1 inh inactive.
Screening CC(c1ccccc1)N1C(=O)c2ccccc2C1O (stereo unspecified) returned ERa coact pot inactive, ERa SRC1 inh inactive, ERb SRC1 inh inactive and Smad3 FoxH1 inh inactive.
Screening O=C(Nc1cccc(NC(=O)c2ccc(Br)o2)n1)c1ccc(Br)o1 returned ERa coact pot 258[fluorescence artefact?], ERa SRC1 inh inactive, ERb SRC1 inh inactive and Smad3 FoxH1 inh inactive.
CCC(=O)/C=C1/Sc2ccccc2N1CC was read as ERa coact pot inactive, ERa SRC1 inh inactive, ERb SRC1 inh inactive and Smad3 FoxH1 inh inactive.
For Nc1ccc(NC(=O)c2cccs2)c(Cl)c1 the results were ERa coact pot 237[fluorescence artefact?], ERa SRC1 inh inactive, ERb SRC1 inh inactive and Smad3 FoxH1 inh inactive.
`COc1ccc(-c2nsc(SCC(=O)Nc3cc(C)on3)n2)cc1` gave ERa coact pot 241.1[fluorescence artefact?], ERa SRC1 inh inactive, ERb SRC1 inh inactive and Smad3 FoxH1 inh inactive.
`Cc1cc(C)cc(OCc2nnc(SCC(=O)c3ccc(Br)cc3)o2)c1` gave ERa coact pot 202, ERa SRC1 inh inactive, ERb SRC1 inh inactive and Smad3 FoxH1 inh inactive.
`O=c1c2c3c(sc2nc2sc(CN4CCCCC4)cn12)CCCC3` gave ERa coact pot 268[fluorescence artefact?], ERa SRC1 inh 51[fluorescence artefact?], ERb SRC1 inh inactive and Smad3 FoxH1 inh inactive.
N/C(=N/O)c1cn([C@H]2O[C@@H](CO)[C@H](O)[C@H]2O)c2ncnc(NO)c12 was read as Smad3 FoxH1 inh inactive.
Screening CN1CCCN(C)C1c1cc([N+](=O)[O-])ccc1O returned Smad3 FoxH1 inh inactive.
N=C1C(c2nc3ccccc3[nH]2)=C(O)CN1c1ccc(CC(=O)O)cc1 was read as ERa coact pot inactive, ERa SRC1 inh inactive, ERb SRC1 inh 58 and Smad3 FoxH1 inh inactive.
Screening O=C(O)[C@H]1CCCN1Cc1c[nH]c2ccccc12 returned Smad3 FoxH1 inh inactive.
Screening Cn1cnc([N+](=O)[O-])c1Sc1nc(N)nc2c1ncn2[C@@H]1C[C@H](O)[C@@H](CO)O1 returned Smad3 FoxH1 inh inactive.
For Nc1nc(-c2ccco2)cs1 the results were ERa coact pot inactive, ERa SRC1 inh inactive, ERb SRC1 inh inactive and Smad3 FoxH1 inh inactive.
Cc1cc2cc(CN3C(=O)c4ccccc4C3=O)ccc2n1C was read as ERa coact pot 300[fluorescence artefact?], ERa SRC1 inh inactive, ERb SRC1 inh inactive and Smad3 FoxH1 inh inactive.
For CCOC(=O)C1=C(c2ccccc2)N2CCN=C2S1 the results were ERa coact pot 424[fluorescence artefact?], ERa SRC1 inh inactive, ERb SRC1 inh inactive and Smad3 FoxH1 inh inactive.
`O=C(CSc1nc2c(c(=O)n1-c1ccc(Cl)cc1)SCC2)Nc1nccs1` gave ERa coact pot inactive, ERa SRC1 inh inactive, ERb SRC1 inh inactive and Smad3 FoxH1 inh inactive.
Nc1ccc(Cl)c(NC(=O)c2cccs2)c1 was read as ERa coact pot inactive, ERa SRC1 inh inactive, ERb SRC1 inh inactive and Smad3 FoxH1 inh inactive.
COC(=O)[C@H]1[C@@H]2C[C@H]3c4[nH]c5ccccc5c4CCN3C[C@H]2CC[C@@H]1OS(=O)(=O)O was read as Smad3 FoxH1 inh inactive.
Screening COC(=O)c1[nH]c2ccc(C)cc2c1NC(=O)CN1CCCc2ccccc21 returned ERa coact pot inactive, ERa SRC1 inh 77.3[fluorescence artefact?], ERb SRC1 inh 53.7 and Smad3 FoxH1 inh inactive.
`Cc1nc2ncnn2c(N2CCN(C(=O)Cc3cccs3)CC2)c1C` gave ERa coact pot inactive, ERa SRC1 inh 90[fluorescence artefact?], ERb SRC1 inh 85[fluorescence artefact?] and Smad3 FoxH1 inh inactive.
CC(C)[C@@H]1OC(=O)C=CC=CC=CC=CC=CC[C@@H](O)[C@H](C)[C@@H](O)C[C@H](O)C[C@H](O)C[C@H](O)C[C@H](O)C[C@H](O)C[C@H](O)C=C[C@@H]1C was read as Smad3 FoxH1 inh inactive.
`N#Cc1c(SCC(=O)OCc2ccccc2)nsc1SCC(=O)OCc1ccccc1` gave ERa coact pot inactive, ERa SRC1 inh inactive, ERb SRC1 inh inactive and Smad3 FoxH1 inh inactive.
`CCn1c(CCCNC(=O)c2ccc(F)cc2)nc2ccccc21` gave ERa coact pot 270, ERa SRC1 inh inactive, ERb SRC1 inh inactive and Smad3 FoxH1 inh inactive.
`COc1ccccc1-c1nnc(Sc2nc([N+](=O)[O-])nn2C)o1` gave ERa coact pot inactive, ERa SRC1 inh inactive, ERb SRC1 inh inactive and Smad3 FoxH1 inh inactive.
Screening Cc1nnc(SCC(=O)NC(=O)NCc2ccco2)n1Cc1ccccc1 returned ERa coact pot inactive, ERa SRC1 inh 52, ERb SRC1 inh inactive and Smad3 FoxH1 inh inactive.
`CN(C)S(=O)(=O)c1ccc2nc(NC(=O)c3cccs3)sc2c1` gave ERa coact pot inactive, ERa SRC1 inh inactive, ERb SRC1 inh inactive and Smad3 FoxH1 inh inactive.
Screening COc1cccc(C(=O)N2CCN(c3ncccn3)CC2)c1 returned ERa coact pot inactive, ERa SRC1 inh inactive, ERb SRC1 inh inactive and Smad3 FoxH1 inh inactive.
`COc1ccc(N2CC(C(=O)Nc3ccccc3C(=O)NCc3ccco3)CC2=O)cc1` (stereo unspecified) gave ERa coact pot inactive, ERa SRC1 inh inactive, ERb SRC1 inh inactive and Smad3 FoxH1 inh inactive.
Screening CCN(CC)C(=O)CSc1nc(-c2cccs2)cc(-c2cccs2)c1C#N returned ERa coact pot inactive, ERa SRC1 inh inactive, ERb SRC1 inh inactive and Smad3 FoxH1 inh inactive.
Screening COc1cccc(-n2c(SCC(N)=O)nc3c([nH]c4ccccc43)c2=O)c1 returned ERa coact pot 633[fluorescence artefact?], ERa SRC1 inh inactive, ERb SRC1 inh inactive and Smad3 FoxH1 inh inactive.
`Cc1ccc(S(=O)(=O)C2(C(=O)N3CCCCCC3)CC2)cc1` gave ERa coact pot inactive, ERa SRC1 inh inactive, ERb SRC1 inh 80[fluorescence artefact?] and Smad3 FoxH1 inh inactive.
For CCOc1ccc(-c2nnn(CC(=O)c3ccc4c(c3)OCCO4)n2)cc1OCC the results were ERa coact pot 385.5[fluorescence artefact?], ERa SRC1 inh inactive, ERb SRC1 inh inactive and Smad3 FoxH1 inh inactive.
`CCCCSc1nnc2c(n1)[nH]c1ccccc12` gave ERa coact pot inactive, ERa SRC1 inh 56, ERb SRC1 inh inactive and Smad3 FoxH1 inh inactive.
CC1Cc2ccccc2N1C(=O)c1cnc2ccccn2c1=O (stereo unspecified) was read as ERa coact pot inactive, ERa SRC1 inh inactive, ERb SRC1 inh inactive and Smad3 FoxH1 inh inactive.

Compound activity deposited in PubChem BioAssay by Emory University Molecular Libraries Screening Center.
